According to PubChem BioAssay AID1159580 (chemical genetic matrix, 2015):
The whole screen tested about 5,500 compounds, of which about 2,000 (36%) were called active. About 18% were inconclusive and are not listed. Cut-off read from the data, not from the text of the source: active = normalized growth mostly below about 0.91 (no sharp cut-off); inconclusive = no clear call, values can overlap the other calls; inactive = mostly above about 0.92. The list shows a part of the results.

Experiment: chemical genetic growth profiling, strain panel (AID 1159580);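 note: tested at 20 µM; growth read once vehicle control cultures reached saturation at 30 °C; 1 = growth at the plate median or of vehicle wells; lower values mean less growth of the strain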
Settings: growth OD

Measured: normalized growth

CCCCCCCCCCCCCC(=O)OC1C(C)C2(O)C(C=C(CO)CC3(O)C(=O)C(C)=CC32)C2C(C)(C)C12OC(C)=O (centres undefined)
inactive: S. cerevisiae deletion strains, locus YJR043C, strain POL32, active compounds read low 1.03 | S. cerevisiae deletion strains, locus YJR075W, strain HOC1, active compounds read low 1 | S. cerevisiae deletion strains, locus YKL009W, strain mrt4, active compounds read low 0.973 | S. cerevisiae deletion strains, locus YKL068W, active compounds read low 1.01 | S. cerevisiae deletion strains, locus YKL085W, strain MDH1 (second series), active compounds read low 0.966 | S. cerevisiae deletion strains, locus YKL085W, strain MDH1, active compounds read low 0.966 | S. cerevisiae deletion strains, locus YKL160W, strain elf1, active compounds read low 1 | S. cerevisiae deletion strains, locus YKL190W, strain CNB1, active compounds read low 1.02 | S. cerevisiae deletion strains, locus YKR001C, strain vps1, active compounds read low 0.981 | S. cerevisiae deletion strains, locus YKR026C, strain gcn3, active compounds read low 0.964 | S. cerevisiae deletion strains, locus YKR091W, strain srl3, active compounds read low 0.979 | S. cerevisiae deletion strains, locus YLL001W, strain dnm1, active compounds read low 0.991 | S. cerevisiae deletion strains, locus YLL026W, active compounds read low 0.988 | S. cerevisiae deletion strains, locus YLL041C, strain sdh2, active compounds read low 0.984 | S. cerevisiae deletion strains, locus YLR027C, strain aat2, active compounds read low 0.992 | S. cerevisiae deletion strains, locus YLR039C, strain RIC1, active compounds read low 1.06 | S. cerevisiae deletion strains, locus YLR058C, strain SHM2, active compounds read low 0.996 | S. cerevisiae deletion strains, locus YLR102C, strain apc9, active compounds read low 0.998 | S. cerevisiae deletion strains, locus YLR221C, strain rsa3, active compounds read low 0.972 | S. cerevisiae deletion strains, locus YLR258W, strain gsy2, active compounds read low 0.988 | S. cerevisiae deletion strains, locus YLR262C, strain YPT6 (second series), active compounds read low 0.993 | S. cerevisiae deletion strains, locus YLR262C, strain YPT6, active compounds read low 0.988 | S. cerevisiae deletion strains, locus YLR268W, strain sec22, active compounds read low 1.01 | S. cerevisiae deletion strains, locus YLR320W, strain mms22, active compounds read low 0.974 | S. cerevisiae deletion strains, locus YLR330W, strain CHS5, active compounds read low 0.997 | S. cerevisiae deletion strains, locus YLR342W, strain FKS1 (second series), active compounds read low 1.03 | S. cerevisiae deletion strains, locus YLR342W, strain FKS1, active compounds read low 0.982 | S. cerevisiae deletion strains, locus YLR357W, strain rsc2, active compounds read low 0.954 | S. cerevisiae deletion strains, locus YLR370C, strain arc18, active compounds read low 0.988 | S. cerevisiae deletion strains, locus YLR371W, strain rom2, active compounds read low 0.994 | S. cerevisiae deletion strains, locus YLR384C, strain iki3, active compounds read low 0.99 | S. cerevisiae deletion strains, locus YLR418C, strain cdc73, active compounds read low 0.973 | S. cerevisiae deletion strains, locus YML016C, strain PPZ1, active compounds read low 1.03 | S. cerevisiae deletion strains, locus YML032C, strain rad52, active compounds read low 0.976 | S. cerevisiae deletion strains, locus YML120C, strain ndi1, active compounds read low 0.983 | S. cerevisiae deletion strains, locus YML124C, strain tub3, active compounds read low 0.998 | S. cerevisiae deletion strains, locus YMR058W, strain fet3, active compounds read low 0.983 | S. cerevisiae deletion strains, locus YMR078C, strain ctf18, active compounds read low 0.991 | S. cerevisiae deletion strains, locus YMR125W, strain sto1, active compounds read low 0.993 | S. cerevisiae deletion strains, locus YMR129W, active compounds read low 0.976 | S. cerevisiae deletion strains, locus YMR205C, strain PFK2, active compounds read low 0.926 | S. cerevisiae deletion strains, locus YMR223W, strain ubp8, active compounds read low 0.971 | S. cerevisiae deletion strains, locus YMR231W, strain pep5, active compounds read low 0.986 | S. cerevisiae deletion strains, locus YMR263W, strain SAP30, active compounds read low 1 | S. cerevisiae deletion strains, locus YMR307W, strain GAS1, active compounds read low 0.922 | S. cerevisiae deletion strains, locus YNL067W, strain RPL9B, active compounds read low 1.01 | S. cerevisiae deletion strains, locus YNL071W, strain lat1, active compounds read low 0.991 | S. cerevisiae deletion strains, locus YNL128W, strain TEP1, active compounds read low 1.01 | S. cerevisiae deletion strains, locus YNL153C, strain GIM3, active compounds read low 0.999 | S. cerevisiae deletion strains, locus YNL209W, strain ssb2, active compounds read low 0.99 | S. cerevisiae deletion strains, locus YNL233W, strain BNI4, active compounds read low 1 | S. cerevisiae deletion strains, locus YNL248C, strain rpa49, active compounds read low 0.995 | S. cerevisiae deletion strains, locus YNL250W, strain rad50, active compounds read low 0.981 | S. cerevisiae deletion strains, locus YNL271C, strain bni1, active compounds read low 1 | S. cerevisiae deletion strains, locus YNL298W, strain CLA4, active compounds read low 0.976 | S. cerevisiae deletion strains, locus YNL307C, strain MCK1, active compounds read low 0.99 | S. cerevisiae deletion strains, locus YNL322C, strain KRE1 (second series), active compounds read low 0.978 | S. cerevisiae deletion strains, locus YNL322C, strain KRE1, active compounds read low 0.997 | S. cerevisiae deletion strains, locus YNR049C, strain mso1, active compounds read low 0.981 | S. cerevisiae deletion strains, locus YNR052C, strain pop2, active compounds read low 0.995 | S. cerevisiae deletion strains, locus YOL006C, strain TOP1, active compounds read low 1.03 | S. cerevisiae deletion strains, locus YOL012C, strain htz1 0.932 | S. cerevisiae deletion strains, locus YOL147C, strain pex11, active compounds read low 0.99 | S. cerevisiae deletion strains, locus YOR001W, strain rrp6, active compounds read low 1.01 | S. cerevisiae deletion strains, locus YOR061W, strain CKA2, active compounds read low 1.02 | S. cerevisiae deletion strains, locus YOR069W, strain VPS5, active compounds read low 1.02 | S. cerevisiae deletion strains, locus YOR070C, strain gyp1, active compounds read low 0.987 | S. cerevisiae deletion strains, locus YOR080W, strain dia2, active compounds read low 0.977 | S. cerevisiae deletion strains, locus YOR083W, strain WHI5, active compounds read low 1.01 | S. cerevisiae deletion strains, locus YOR106W, strain vam3, active compounds read low 0.999 | S. cerevisiae deletion strains, locus YOR136W, strain idh2, active compounds read low 0.981 | S. cerevisiae deletion strains, locus YOR144C, strain elg1, active compounds read low 1 | S. cerevisiae deletion strains, locus YOR184W, strain ser1, active compounds read low 0.979 | S. cerevisiae deletion strains, locus YOR265W, strain rbl2, active compounds read low 0.997 | S. cerevisiae deletion strains, locus YOR270C, strain vph1, active compounds read low 0.948 | S. cerevisiae deletion strains, locus YOR290C, strain snf2, active compounds read low 0.947 | S. cerevisiae deletion strains, locus YOR316C, strain cot1, active compounds read low 0.994 | S. cerevisiae deletion strains, locus YPL051W, strain arl3, active compounds read low 1.02 | S. cerevisiae deletion strains, locus YPL055C, strain LGE1, active compounds read low 1.02 | S. cerevisiae deletion strains, locus YPL078C, strain atp4, active compounds read low 0.989 | S. cerevisiae deletion strains, locus YPL106C, strain sse1, active compounds read low 0.985 | S. cerevisiae deletion strains, locus YPL240C, strain hsp82, active compounds read low 0.961 | S. cerevisiae deletion strains, locus YPL241C, strain CIN2, active compounds read low 0.972 | S. cerevisiae deletion strains, locus YPR119W, strain clb2, active compounds read low 0.993 | S. cerevisiae deletion strains, locus YPR141C, strain kar3, active compounds read low 0.986 | S. cerevisiae deletion strains, locus YPR163C, strain tif3, active compounds read low 0.998 | S. cerevisiae deletion strains, locus YPR167C, strain met16, active compounds read low 1 | S. cerevisiae deletion strains, strain wtn01, active compounds read low 1.01 | S. cerevisiae strains, strain wild type, active compounds read low 1.04
